# Structures can show the parent of a compound that is named as a salt.
# Assays:
# Test in all cases: normalised indicator fluorescence (fraction of RNA + indicator signal without compound); higher = less displacement of indicator (weaker competition)
# Conditions in all cases: compound concentration: 5 uM, 30 min
# hsa-mir-191 loop = system: hsa-mir-191 loop
# In short: (§1)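 Displacement screen in 96-well plates: TO-PRO-1 or TO-PRO-3 indicator with RNA in 20 mM phosphate pH 7.0, 20 mM NaCl, 80 mM KCl. Each compound was added as 0.25 μL of 1 mM DMSO stock (about 5 uM final), and fluorescence was read after 30 min on an Infinite 200 PRO (excitation 485 or 620 nm). Values are indicator fluorescence after subtracting the buffer-plus-indicator blank, divided by the no-compound RNA-plus-indicator signal. Each is the mean of two independent experiments.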
# hsa-mir-21 loop = system: hsa-mir-21 loop
# In short: as §1
# hsa-mir-221 loop = system: hsa-mir-221 loop
# In short: as §1
# hsa-mir-374a loop = system: hsa-mir-374a loop
# In short: as §1
# hsa-mir-6850 loop = system: hsa-mir-6850 loop
# In short: as §1
# [1] = indicator: TO-PRO-1 0.1 uM, RNA concentration: 0.1 uM
# [2] = indicator: TO-PRO-3 0.5 uM, RNA concentration: 0.5 uM
SMILES,normalised indicator fluorescence (hsa-mir-191 loop; [1]),normalised indicator fluorescence (hsa-mir-191 loop; [2]),normalised indicator fluorescence (hsa-mir-21 loop; [1]),normalised indicator fluorescence (hsa-mir-21 loop; [2]),normalised indicator fluorescence (hsa-mir-221 loop; [1]),normalised indicator fluorescence (hsa-mir-221 loop; [2]),normalised indicator fluorescence (hsa-mir-374a loop; [1]),normalised indicator fluorescence (hsa-mir-374a loop; [2]),normalised indicator fluorescence (hsa-mir-6850 loop; [1]),normalised indicator fluorescence (hsa-mir-6850 loop; [2])
O=C(NC(Cc1cc(=O)[nH]c2ccccc12)C(=O)O)c1ccc(Cl)cc1 (stereo not drawn) [Rebamipide],1.07,1.14,0.99,1.03,1.08,1.04,1.1,1.13,1.19,1.03
N#CC(c1ccnc(OCc2ccc(CN3CCOCC3)cc2)n1)c1nc2ccccc2s1 (stereo not drawn),1.03,0.659,1.14,0.839,1.37,0.837,1.26,0.694,0.827,0.505
Cn1cc(C2=C(c3cn(CCCSC(=N)N)c4ccccc34)C(=O)NC2=O)c2ccccc21 [Ro 31-8220 Mesylate],1.38,0.894,,0.929,,0.947,,1.02,1.08,0.859
CCNC(=O)c1noc(-c2cc(C(C)C)c(O)cc2O)c1-c1ccc(CN2CCOCC2)cc1 [Luminespib],1.08,1.05,1.03,1.02,1.06,1.05,1.04,1.15,1.01,1.06
COc1ccc(-c2coc3cc(O)ccc3c2=O)cc1O [Calycosin],1.08,1.02,1,1.06,1.03,1.08,1.01,1.25,1.01,1.07
COC1=C(OC)C(=O)C(CCCCCCCCCCO)=C(C)C1=O [Idebenone],1.04,1.05,0.937,1.04,1.02,1.04,1.04,1.03,0.917,1.02
N=C(NCCCCCCNC(=N)NC(=N)Nc1ccc(Cl)cc1)NC(=N)Nc1ccc(Cl)cc1 [Chlorhexidine hydrochloride],1.01,0.962,0.896,1,1.01,0.981,1.06,1.05,0.906,1.04
Cc1oncc1C(=O)Nc1ccc(C(F)(F)F)cc1 [Leflunomide],0.986,0.97,0.91,1.03,1,1.11,1.11,1.36,0.838,1.01
CC(C)(O)[C@@H]1CC[C@](C)([C@H]2[C@@H](O)C[C@@]3(C)[C@@H]4C[C@H](O)[C@H]5C(C)(C)[C@@H](O[C@@H]6OC[C@@H](O)[C@H](O)[C@H]6O[C@@H]6O[C@H](CO)[C@@H](O)[C@H](O)[C@H]6O)CC[C@@]56C[C@@]46CC[C@]23C)O1 [Astragaloside III],1.09,1.07,1.01,1.02,1.06,1.07,1.04,1.19,0.952,1.11
COc1ccc(C(=C2C(=O)Nc3ccccc32)c2ccc(OC)cc2)cc1,1,1.03,0.92,1.03,1.1,1.09,1.08,1.15,0.944,1.03
O=C1O[C@H]([C@@H](O)CO)C(O)=C1O [L(+)-Ascorbic acid],1.01,1,0.953,1,1.05,1.11,1.05,1.12,1.09,1.06
Oc1ccc(-c2nc(-c3ccc(F)cc3)c(-c3ccncc3)[nH]2)cc1,1.1,1.04,0.993,1.03,1.08,1.13,1.09,1.2,0.999,1.04
CN(C)CCCN1c2ccccc2CCc2ccc(Cl)cc21 [Clomipramine hydrochloride],1,1.1,0.961,0.987,1.07,1.01,1.14,1.02,0.864,1.08
CC(C)c1cc(C(C)C)c(CC(=O)NS(=O)(=O)Oc2c(C(C)C)cccc2C(C)C)c(C(C)C)c1 [Avasimibe],1.05,1.12,0.952,1.08,1.05,1.03,1.08,,0.985,0.948
CNc1ccc([N+](=O)[O-])c(Nc2ccc3[nH]ncc3c2)n1,0.903,0.996,0.899,1.02,0.959,1.15,1.1,1.35,0.93,0.929
O=c1cc(-c2ccc(O)c(-c3c(O)cc(O)c4c(=O)cc(-c5ccc(O)cc5)oc34)c2)oc2cc(O)cc(O)c12 [Amentoflavone],0.994,1.42,1.16,1.23,1.19,1.17,1.29,,1.07,1.03

SMILES,normalised indicator fluorescence (hsa-mir-191 loop; [1]),normalised indicator fluorescence (hsa-mir-191 loop; [2]),normalised indicator fluorescence (hsa-mir-21 loop; [1]),normalised indicator fluorescence (hsa-mir-21 loop; [2]),normalised indicator fluorescence (hsa-mir-221 loop; [1]),normalised indicator fluorescence (hsa-mir-221 loop; [2]),normalised indicator fluorescence (hsa-mir-374a loop; [1]),normalised indicator fluorescence (hsa-mir-374a loop; [2]),normalised indicator fluorescence (hsa-mir-6850 loop; [1]),normalised indicator fluorescence (hsa-mir-6850 loop; [2])
O=C1C[C@@H](c2ccc(O)cc2)Oc2cc(O)cc(O)c21 [Naringenin],0.927,1.03,0.942,1.05,1.07,0.975,1.17,1.18,0.978,1.02
COc1ccc(C2CC(=O)c3c(O)cc(OC4OC(COC5OC(C)C(O)C(O)C5O)C(O)C(O)C4O)cc3O2)cc1OC (stereo not drawn) [Methyl hesperidin],0.968,1.08,0.942,0.97,1.05,1.03,1.14,1.14,0.967,1.07
CC1(C)C=Cc2c(ccc3c2OC[C@@H](c2ccc(O)cc2O)C3)O1 [Glabridin],1.07,1.05,1.05,1.03,1.04,1,1.13,1.2,0.981,1.01
O=c1ncn2nc(Sc3ccc(F)cc3F)ccc2c1-c1c(Cl)cccc1Cl [Neflamapimod],1.04,1.05,0.973,1.04,1.03,1.22,1.07,1.3,0.955,1.02
Cn1cc(-c2ccc3c(c2)CCN3C(=O)Cc2cccc(C(F)(F)F)c2)c2c(N)ncnc21,1.04,1.1,1.06,1.07,1.08,1.03,1.23,1.18,0.993,1.18
CN(C)C[C@@H]1CCn2cc(c3ccccc32)C2=C(C(=O)NC2=O)c2cn(c3ccccc23)CCO1 [Ruboxistaurin hydrochloride],1.1,1.04,0.991,1.01,1,1.12,1.03,1.24,0.894,0.897
Nc1ncnc2c1ncn2[C@@H]1O[C@H](CO)[C@@H](O)[C@@H]1O [Vidarabine],1.03,1.07,1.03,1.04,1.03,1.04,1.16,1.15,1,1.06
N#Cc1c(NC(=O)c2cccc3ccccc23)sc2c1CCCC2,1.04,0.988,1.02,1.01,0.919,1.02,,0.983,1.08,1.02
CC(=O)c1ccc(S(=O)(=O)NC(=O)NC2CCCCC2)cc1 [Acetohexamide],0.972,1.04,0.846,1.09,1.08,1.05,1.18,1.21,0.908,1.08
CCNC(=O)c1[nH]nc(-c2cc(Cl)c(O)cc2O)c1-c1ccc(OC)cc1,1.01,1.05,1.05,1.06,1.02,0.975,1.11,1.11,0.952,1.05
CO[C@@H]1[C@H](N(C)C(=O)c2ccccc2)C[C@H]2O[C@]1(C)n1c3ccccc3c3c4c(c5c6ccccc6n2c5c31)C(=O)NC4 [Midostaurin],1.16,1.04,1.09,1.06,1.18,0.972,,1.43,1.02,1.02
O=c1c(O)c(-c2cc(O)c(O)c(O)c2)oc2cc(O)cc(O)c12 [Myricetin],0.403,0.684,0.387,0.742,0.505,0.659,0.543,0.424,0.604,0.969
CC(=O)CCCCn1c(=O)c2c(ncn2C)n(C)c1=O [Pentoxifylline],1.05,1.01,1.02,1.04,1.01,1.02,1.04,0.959,0.943,0.997
CC1(C)CC(=O)c2c(C(F)(F)F)nn(-c3ccc(C(N)=O)c(N[C@H]4CC[C@H](O)CC4)c3)c2C1,1.03,1.03,0.989,1.04,0.978,1.18,1.01,1.13,0.777,0.989
CN1CCN(c2ccc(C(=O)Nc3n[nH]c4ccc(Cc5cc(F)cc(F)c5)cc34)c(NC3CCOCC3)c2)CC1 [Entrectinib],1.11,1.04,1.04,1.04,1.04,1.18,1.09,1.56,1.01,1.03
O=C1c2c(O)cc(O)cc2OC(c2ccc(O)c(O)c2)C1O (stereo not drawn) [Taxifolin],0.994,1.06,0.976,1.05,1.05,1.11,1.13,1.15,0.944,1.08

# From the supplement of paper PMC11865577
